Cardiac RTF inh: cardiac RTF calcium desensitization; IANBD-labeled cardiac RTF, Ca2+ fluorescence; inhibition, % at 7.15 µM; 0.12% of 340,000 active;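 active = inhibition above the mean inhibition of all tested compounds plus 3 SD, cut at about 17% in these data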;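 note: assay run at fixed EC70 calcium of 1.6 mM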
cardiac RTF act: increases calcium sensitivity of human cardiac regulated thin filaments; activation, % at 7.2 µM; IANBD-labeled TnC RTF fluorescence at EC20 calcium; 0% EC20 calcium, 100% full calcium; 0.24% of 340,000 active;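 active = activation above the mean over all tested compounds plus 3 SD, cut at about 30% in these data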;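 note: rise in fluorescence read as greater calcium sensitivity of cardiac thin filaments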
E coli Lon inh: E. coli protease La inhibition. P0A9M0. inhibition, % at 7.94 µM. purified E. coli Lon protease, fluorescence polarization. 0.42% of 360,000 active. AID 602123; in the data active = inhibition above about 13%, passing the limit was not always enough;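 note: 0% = enzyme with probe and DMSO and 100% = no enzyme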
LANA DNA inh: blocks KSHV LANA C-terminal domain binding to DNA; MBP-C-LANA/FAM-LBS DNA binding, fluorescence polarization; inhibition, % at 9 µM; 0.078% of 340,000 active; AID 504423;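 active = highest replicate inhibition at or above 60% at 9 µM, even if other replicates fall short; inactive = all replicates below 60% inhibition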;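 note: 0% = neutral control wells and 100% = 4 µM acridine orange control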
Keap1-Nrf2 PPI: disrupts human Keap1 binding to Nrf2 peptide; Q14145; AID 504523; inhibition, % at 9.4 µM; Keap1 Kelch-Nrf2 peptide fluorescence polarization, 1536-well; 0.15% of 340,000 active; in the data active = inhibition above about 12%;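 note: human Keap1 Kelch domain with fluorescein labeled Nrf2 9mer peptide probe; 0% = neutral control wells and 100% = peptide positive control; higher means more block of Keap1 binding to Nrf2 peptide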
EBV gp42 inh: EBV gp42 inhibition; Q1HVG2; Fluorescence polarization binding assay, mP read-out; inhibition, % (tested at 21.74 µM); 0.42% of 220,000 active; AID 1085; in the data active = inhibition above about 50%
The depositor's hits bear a star; i = inactive; . = no result shown. A selection: hits, their analogues and other compounds. The true share with any hit is near 0.98%.

SMILES	Cardiac RTF inh	cardiac RTF act	E coli Lon inh	LANA DNA inh	Keap1-Nrf2 PPI	EBV gp42 inh
COc1ccc(/C=C2\Oc3cc(OCC(=O)N4CCC[C@H]4C(=O)O)ccc3C2=O)c(OC)c1	-44	30*	-74	-11	-44	.
CCOC1=C2[C@H](c3ccccc3)N(S(=O)(=O)c3ccc(C)cc3)C(C(C)(C)C)[C@H]2C(C#N)(C#N)C(C#N)(C#N)C1 (some centres not stated)	.	.	-1	.	.	.
C=C(C)Cn1c(C2CC(=O)N(Cc3ccccc3)C2)nc2ccccc21 (configuration not stated)	-11	0	-7	-2	-4	.
CC(OC(=O)/C(C#N)=C/c1ccc(N(C)C)cc1)C(=O)N(C)Cc1ccccc1 (configuration not stated)	-48	30*	-255	3	-9	.
COc1ccc(CC(=O)NNS(=O)(=O)c2cccc([N+](=O)[O-])c2)cc1OC	-10	1	-2	1	-2	.
Nc1cccc(C(=O)OCC(=O)Nc2cccc3c2C(=O)c2ccccc2C3=O)c1	-25	10	6	3	2	92*
COc1cccc(/C=C(/C#N)c2nc3ccccc3[nH]2)c1OC(C)C(=O)O (configuration not stated)	-1	35*	-14	-2	3	.
O=c1[nH]c2ccc(N=Cc3c(O)ccc4cc(Br)ccc34)cc2[nH]1	-13	30*	-148	0	-3	82*
Cc1cc(/C=C2\SC(=S)NC2=O)cc(C)c1O	-11	2	-99	-5	-2	-21
COc1ccc(C2C=C(c3ccccc3)Nc3nc(NC(C)=O)nn32)cc1 (configuration not stated)	.	.	.	.	.	58*
Cc1ccc(S(=O)(=O)/N=C2/NC(=O)/C(=C\c3cc(Br)cc(Br)c3O)S2)cc1	-92	63*	-88	-16	-74	.
CCN(CC)c1ccc(/C=C(/C#N)C(=O)NC(C)C)o1	-81	72*	-453	-43	-169	-306
CC(C)C[C@H]1CN([C@@H](Cc2ccccc2)CN2CCC[C@@H]2CN2C(=O)C(=O)NC[C@@H]2Cc2ccccc2)C(=O)C(=O)N1CC1CCCCC1	.	.	-3	.	.	.
CC(=O)Nc1ccc(N2CCc3c(C)c(C#N)c4nc5ccccc5n4c32)cc1	.	.	.	.	.	59*
CCOc1ccc(NC(=O)C2=NN(c3ccccc3)C(=O)CC2)cc1S(=O)(=O)N1CCCCC1	-5	2	-14	0	2	.
CC1=Nc2ccccc2/C1=C\c1nc(-c2ccc(F)cc2)oc1O	-134	84*	-42	8	4	138*
Cc1cc(/C=C(\C#N)c2nc3ccccc3[nH]2)c(C)n1C	-11	-1	9	3	-3	105*
O=C(CNS(=O)(=O)c1ccc(Br)s1)NCc1ccccc1	-4	-5	10	0	-4	.
CCOC(=O)c1ccc2c(c1)C1C=CCC1C(C(=O)OCC)N2 (configuration not stated)	-13	6	-4	1	4	.
CCN(CC(=O)Nc1ccc(NC(C)=O)cc1)C(=O)c1cc(S(=O)(=O)N2CCCCCC2)ccc1OC	8	1	-2	0	-5	.
CC1(C)CC(=O)C(C=Nc2cccnc2)=C(O)C1	4	-1	-3	-1	1	-8
COc1ccc(NC(=O)N(C)C[C@@H]2OCc3cnnn3CCCC(=O)N([C@@H](C)CO)C[C@H]2C)cc1	.	.	6	.	.	.
O=C(COc1ccc([N+](=O)[O-])cc1)NNC(=O)Nc1ccc([N+](=O)[O-])cc1	1	-4	0	1	-8	.
CCN(CC)c1ccc(/C=C/c2cc(-c3ccccc3)c3ccccc3n2)cc1	-430	320*	-333	5	-5	68*
COc1cc(OC)c(OC)cc1/C=C/C(=O)c1ccc(NS(=O)(=O)c2ccc(C)cc2)cc1	-29	35*	-97	0	-5	-30
O=c1[nH]c(S)c(/C=C2\C=Nc3ccccc32)s1	.	.	12	.	.	63*
CSc1ccc(/C=C2\C(=N)N3N=C(CC(=O)N4CCOCC4)SC3=NC2=O)cc1	-8	1	-16	5	-3	.
CCOC(=O)c1c(C)[nH]c(C)c1C(=O)CSc1nc2ccccc2n1CC	0	11	-10	0	-7	122*
COC(=O)C1=COC(C)C2CN3CCc4c([nH]c5cc(OC)c(OC)cc45)C3CC12 (configuration not stated)	-22	30*	37	33	-2	74*
CCN(CC)c1ccc(C=C2SC(=S)NC2=O)cc1	-380	241*	i	-26	-26	.
